Assay results from ChEMBL document CHEMBL3988442, “University of Dundee, Small-Polar-MMV Screening Library” (2021).
Screen size: about 48,000 compounds; about 13,000 (27%) showed an effect of 50% or more. Some of the results follow.

Tested on: Wolbachia pipientis
Test: Anti-Wolbachia Cell-Based Screen
Type: functional
Design: scale not given: in the data most compounds retested in dose-response had high values
Details: 5 µM

| Structure (SMILES) | Percent Effect |
| --- | --- |
| COCc1nc(C2CC2)nn1-c1cc(Cl)ccc1OC | -14.4% |
| CN1CCC(c2cccc(NCc3ccncc3)n2)CC1 | 80.62% |
| O=C(N[C@@H]1CN(Cc2ccoc2)[C@@H]2CCCO[C@@H]21)C1CC1.O=C(O)C(F)(F)F | 105.3% |
| CCc1c(C)nc2n(c1=O)CC(C(=O)Nc1ccccc1C)CS2 (configuration not stated) | 112.9% |
| CCc1nc2c(NCC3COc4cc(OC)ccc4C3)ncnc2o1 (configuration not stated) | -96.33% |
| CC(C)c1nnc(CN2C(=O)OC[C@@H]2C(C)C)o1 | -6.188% |
| Cc1cnc(N2CC[C@H]3[C@@H]2CCC(=O)N3c2cccnc2)nc1.O=C(O)C(F)(F)F.O=C(O)C(F)(F)F | -6.762% |
| CNc1nc(C(=O)N2CCCCC2c2ccc(CN(C)C)cc2)cs1 (configuration not stated) | -11.93% |
| Cc1ccc(N(Cc2ccco2)C(=O)CC2=NN(C)C(=O)C2)cc1 | 134.3% |
| CCOc1nc2cnccc2n(CC(=O)NCc2ccc(C)cc2)c1=O | 143.1% |
| O=S(=O)(c1cccnc1)N1C[C@@H]2COC[C@]2(COCC2CC2)C1 | 5.387% |
| Nc1nc(NCCc2[nH]nc3c2CCCC3)cc(N2CCOCC2)n1 | -17.88% |
| COc1ccc(S(=O)(=O)NCC(c2cccn2C)N(C)C)c(C)c1 (configuration not stated) | 5.566% |
| CCOCC(=O)N(C)Cc1nc(C(F)(F)F)cs1 | 102.1% |
| CC(C)n1c(C(=O)N2CCCC2)nc2c1CCN(c1ncccn1)C2 | -6.562% |
| O=C1Cc2cc(NC(=O)N3CCCN(Cc4cccs4)CC3)ccc2N1 | -14% |
| CC(C)c1cc(C(=O)N(c2ccc(F)cn2)C2CCOCC2)nn1C | -15.95% |
| Cc1nnc(NC(=O)N2CCC(N3CCCCC3)CC2)s1 | 6.357% |
| Cc1nnc2n1CCN(C(C(=O)NC1CC1)c1ccccc1)C2 (configuration not stated) | -4.736% |
| Cc1csc(C2(NCC(O)COc3ccc(F)cc3)CCC2)n1 (configuration not stated) | -11.72% |
| Cc1cnn(CC2CCCCN2C(=O)CN(C)C2CC2)c1 (configuration not stated) | 4.023% |
| O=C(NCC1(Sc2ccccc2)CC1)c1c[nH]nn1 | 96.18% |
| CCc1ncc2c(n1)CN(c1nccc(C3CCCC3)n1)C2 | 14.73% |
| CCN(CC)CCc1nc2c([nH]1)CC(c1ccc(Cl)cc1)CNC2=O (configuration not stated) | -9.032% |
| CCC(C)NC(=O)c1ccc(NC(=O)CCCn2cncn2)c(C)c1 (configuration not stated) | -0.8579% |
| CC(=O)N1CCCC1c1nc(C)cc(-c2ccc(F)cc2)n1 (configuration not stated) | 79.53% |

| Structure (SMILES) | Percent Effect |
| --- | --- |
| CCc1csc(C2CCCN(C(=O)c3c[nH]c(C)n3)C2)n1 (configuration not stated) | 6.503% |
| Cn1cccc(NC(=O)N2CCC(CSc3ccccc3)C2)c1=O (configuration not stated) | -5.186% |
| O=C(NCCCc1ccc(F)cc1)c1ccc(N2CCOCC2)cc1 | -12.9% |
| CC(NCCCC#N)c1ccc(-c2cccnc2)cc1 (configuration not stated) | -3.574% |
| Cc1ccc2nc(N3CCN(CC(=O)NC(C)C)CC3)cc(C)c2c1 | 5.586% |
| COC(=O)c1ccc(Cn2nc(C)cc2C)c(F)c1 | -8.514% |
| O=C1CN(c2ccc(CNC(=O)c3ccc[nH]3)cc2F)CCN1 | 1.628% |
| CN1CCN(C(=O)c2cccs2)Cc2ccccc21 | -12.17% |
| CC(C)Cc1cc(NC(=O)N2CCC(Oc3cccnc3)C2)n(C)n1 (configuration not stated) | -4.031% |
| O=C(O)C(F)(F)F.O=C(O)C(F)(F)F.O=C(O)C(F)(F)F.c1coc(CN2CCC3(CC2)COCCN(CCN2CCCC2)C3)c1 | 10.77% |
| COc1c(CNC2CCN(C(C)(C)C)CC2)c(C(C)C)nn1C | 2.143% |
| Cc1nc(NCc2ccc(F)cc2)cc(C2CCCN2)n1.Cl (configuration not stated) | 123.2% |
| Cn1ccnc1SCCNC1CCN(c2nc3ccccc3s2)CC1 | 0.5729% |
| CCn1nc(C)c2ccn(CC(=O)NCC3CCCO3)c(=O)c21 (configuration not stated) | 132.9% |
| COc1ncccc1CN1Cc2nnn(C)c2C(COCC2CC2)C1.O=C(O)C(F)(F)F.O=C(O)C(F)(F)F (configuration not stated) | -15.9% |
| CCc1nc(CC(=O)NCC2(C(N)=O)CCOCC2)cs1 | 13.26% |
| OCCN1CCN(Cc2cc(Cl)cc3cccnc23)CC1 | 0.645% |
| O[C@H]1[C@H](n2cc(-c3cccnc3)nn2)c2ccccc2C12CCNCC2 | 12.4% |
| Cc1nnsc1CN(C)C(=O)c1ccc(CSc2nnc[nH]2)o1 | 17.62% |
| Cc1nc(CN2CCN(Cc3cc4n(n3)CCNC4)CC2)cs1 | -7.4% |
| CN(CCO)Cc1nnc(C2CCN(CC(C)(C)C)CC2)n1C | 3.482% |
| Cc1cc(C)n(CCCn2cncc2-c2ccc3c(c2)CC(C)N3C)n1.Cl (configuration not stated) | 95.59% |
| CNC(=O)c1ccc(CN(C)c2ccc(C(F)(F)F)cn2)cc1 | 22.77% |
| c1nc2c(c(N3CCCC(Cn4cncn4)C3)n1)CCC2 (configuration not stated) | -15.31% |
| CC(=O)N1CCN(CC(=O)NCCCN(C)c2ccccc2)CC1 | -6.128% |
| O=C(N[C@H]1CN(Cc2ccsc2)[C@@H]2CCCO[C@H]12)C1CC1.O=C(O)C(F)(F)F | 106.9% |

| Structure (SMILES) | Percent Effect |
| --- | --- |
| CC(C)S(=O)(=O)C(C)C(=O)NCc1cccc(N2CCCCC2=O)c1 (configuration not stated) | 12.9% |
| COCCC(=O)N1CCCC1c1csc(Nc2ncccn2)n1 (configuration not stated) | 107% |
| O=C(Cn1cccn1)N1CCC(Cn2cc(-c3ccsc3)nn2)CC1 | 4.923% |
| Cc1cccc(C(=O)N2CCC(C(=O)c3cc(F)ccc3F)CC2)n1 | 159.7% |
| CCOc1cc(C)nc(N2CCN(Cc3nccn3C)CC2)n1 | 4.632% |
| CN(C)C(=O)C1CCc2nnc(C(C)(C)C)n21 (configuration not stated) | 107% |
| Cc1nc(C)c(CCN2CCC(Oc3ccccc3F)CC2)s1 | -50.47% |
| Cc1ccccc1CS(=O)(=O)CC(=O)N(C)Cc1ccccc1 | -7.305% |
| OCCOc1ccccc1CN1CCCC(O)(CO)C1 (configuration not stated) | 16.2% |
| c1ccc2oc(N3CCCC3Cn3cncn3)nc2c1 (configuration not stated) | 106.1% |
| Cc1ccoc1C(=O)N1CCCC2(CCCN2S(C)(=O)=O)C1 (configuration not stated) | -9.811% |
| N#Cc1cccc(CN2C[C@@H](F)[C@@H](OCc3nc4ccccc4[nH]3)C2)c1 | 3.783% |
| COC1CCN(C(=O)CCn2ccc(=O)[nH]c2=O)CC1 | -8.705% |
| CC(C)Oc1cc(N2CCC(C(N)=O)CC2)nc(N)n1 | 11.1% |
| O=C1N(CCO)CCCC12CCN(Cc1noc(C3CCCC3)n1)C2 (configuration not stated) | -14.7% |
| O=C1NCCCCC1Sc1ccccc1F (configuration not stated) | 86.32% |
| Cc1nccn1CCCC(=O)N1CCC2(CCC(=O)N(C(C)C)C2)CC1 | 98.73% |
| CCc1cc(N2CCS(=O)(=O)CC2)n2nc(C)c(C)c2n1 | 1.934% |
| O=c1[nH]nc(CNc2ncc(Br)cn2)[nH]1 | 1.625% |
| COCc1ccccc1C(=O)OCc1noc(C)n1 | 97.59% |
| Cc1csc(C(Cc2ccsc2)NC(=O)CN(C)Cc2ccccn2)n1.Cl (configuration not stated) | 143% |
| CCOCCn1c(=O)[nH]c2cc(C(=O)N(C)Cc3nc(C)cs3)ccc21 | -23.7% |
| CC(C)(C)C(=O)Cn1nc(C2CC2)cc(C(F)(F)F)c1=O | 3.486% |
| COc1ccc(C2CCCN2C(=O)NCCNc2ncccn2)cc1 (configuration not stated) | -12.53% |
| Cc1cc(NC(=O)CN2CCCC2c2noc(C(C)C)n2)n(C)n1 (configuration not stated) | -5.63% |
| Cc1cccc(OCCC(=O)N2CCN(S(=O)(=O)N(C)C)CC2)c1C | -2.723% |

| Structure (SMILES) | Percent Effect |
| --- | --- |
| CCC(CC)c1cc(CNC(=O)N2CCN(CC)CC2)on1 | 1.8% |
| CCOCC(=O)N1CCC(CSCc2ccco2)CC1 | 4.494% |
| Cc1ccc(F)c(NS(=O)(=O)c2cc(C(=O)O)oc2C)c1 | 98.71% |
| CN(C)c1ncc(-c2cc(C(=O)NC(C)(C)CO)n(CC3CC3)c2)cn1 | 111.9% |
| Cc1ccnc(C(=O)N2C[C@@H]3CN(S(C)(=O)=O)CCO[C@@H]3C2)c1.O=C(O)C(F)(F)F | -16.56% |
| Cc1noc([C@@]23CCO[C@@H]2CCN(Cc2scnc2C)C3)n1.O=C(O)C(F)(F)F | 105.3% |
| CN1CCC(CO[C@H]2CN(C(=O)c3cccn3C)[C@@H]3COC[C@H]23)CC1 | -44.74% |
| CC(C)N(C)C(=O)Cn1ncc(N(C)CCc2ccccc2)cc1=O | -17.71% |
| Cc1ccnc(NC(=O)CCNC(=O)c2ccccc2Cl)c1 | 8.062% |
| CSc1ccc(NC(=O)NCC(O)C(C)C)cc1F (configuration not stated) | -14.41% |
| Cc1cn(CC(=O)NC2CCC3(CC2)OCCO3)c2ccccc12 | -12.26% |
| CCOCC1CCN(C(=O)Nc2ccc(-c3csnn3)cc2)C1 (configuration not stated) | -10.06% |
| CCc1cnc(CN(C)C(=O)Nc2cnc3c(c2)c(C)nn3C)s1 | -8.075% |
| Cn1ccc(C(=O)N(CC(F)F)c2cccc(Cl)c2)cc1=O | -3.04% |
| COCCN(CCC#N)S(=O)(=O)c1ccc(F)cc1F | 3.199% |
| Cn1cc(C(=O)NCC2CCN(C(=O)NC3CC3)CC2)cn1 | 82.18% |
| CC[C@H]1CN(S(=O)(=O)c2ccccc2)CC[C@H]1CC(=O)O | 3.953% |
| O=C(CC(F)(F)F)N1CCC2(CCCN(c3nncs3)C2)C1 (configuration not stated) | -11.31% |
| CN1CCOC[C@H]1c1nc(-c2ccc(F)cc2F)c[nH]1 | 2.014% |
| O=C(c1cc(Br)c[nH]1)N1CCN(Cc2ccco2)CC1 | -4.103% |
| CN(Cc1ccsc1)C(=O)c1ccc(F)c(NS(C)(=O)=O)c1 | 0% |
| OCC1(O)CCCN(Cc2noc(-c3ccccc3)n2)CC1 (configuration not stated) | 104.1% |
| CC(C)Cc1noc(CN2CCCC(CNS(N)(=O)=O)C2)n1 (configuration not stated) | 6.336% |
| CC(C)OCCCNC(=O)CS(=O)(=O)Cc1cccc(Cl)c1 | 109.4% |
